Measurements from PubChem BioAssay AID1159580 (chemical genetic matrix, 2015).
Where “and” joins values, the source holds several entries; their conditions need not be identical. Equal entries are not always repeated. Hit rate of the full screen: of about 5,500 compounds, about 2,000 (36%) were called active. Inconclusive results (about 18%) are left out. No stated cut-off is given here; in the data, active means normalized growth mostly below about 0.91 (no sharp cut-off); inconclusive means no clear call, values can overlap the other calls; inactive means mostly above about 0.92. Some of the results follow.

Experiment: chemical genetic growth profiling, strain panel (AID 1159580);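 further: tested at 20 µM; growth read once vehicle control cultures reached saturation at 30 °C; 1 = growth at the plate median or of vehicle wells; lower values mean less growth of the strain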
Settings: growth OD

Measured: normalized growth

NC1(C(=O)O)CC1
inactive: S. cerevisiae deletion strains, locus YJR075W, strain HOC1, active compounds read low 0.985 | S. cerevisiae deletion strains, locus YKL009W, strain mrt4, active compounds read low 1.03 | S. cerevisiae deletion strains, locus YKL068W, active compounds read low 1.01 | S. cerevisiae deletion strains, locus YKL085W, strain MDH1 (second series), active compounds read low 1.04 | S. cerevisiae deletion strains, locus YKL085W, strain MDH1, active compounds read low 1.04 | S. cerevisiae deletion strains, locus YKL160W, strain elf1, active compounds read low 1.04 | S. cerevisiae deletion strains, locus YKL190W, strain CNB1, active compounds read low 1.01 | S. cerevisiae deletion strains, locus YKR001C, strain vps1, active compounds read low 1.03 | S. cerevisiae deletion strains, locus YKR026C, strain gcn3, active compounds read low 1.03 | S. cerevisiae deletion strains, locus YKR091W, strain srl3, active compounds read low 1.03 | S. cerevisiae deletion strains, locus YLL001W, strain dnm1, active compounds read low 1.01 | S. cerevisiae deletion strains, locus YLL026W, active compounds read low 1.03 | S. cerevisiae deletion strains, locus YLL041C, strain sdh2, active compounds read low 1.02 | S. cerevisiae deletion strains, locus YLR027C, strain aat2, active compounds read low 1.02 | S. cerevisiae deletion strains, locus YLR039C, strain RIC1, active compounds read low 1.04 | S. cerevisiae deletion strains, locus YLR058C, strain SHM2, active compounds read low 1.01 | S. cerevisiae deletion strains, locus YLR102C, strain apc9, active compounds read low 1.01 | S. cerevisiae deletion strains, locus YLR113W, strain HOG1, active compounds read low 1.04 | S. cerevisiae deletion strains, locus YLR221C, strain rsa3, active compounds read low 1 | S. cerevisiae deletion strains, locus YLR258W, strain gsy2, active compounds read low 1.04 | S. cerevisiae deletion strains, locus YLR262C, strain YPT6 (second series), active compounds read low 1.03 | S. cerevisiae deletion strains, locus YLR262C, strain YPT6, active compounds read low 1.03 | S. cerevisiae deletion strains, locus YLR268W, strain sec22, active compounds read low 1.02 | S. cerevisiae deletion strains, locus YLR320W, strain mms22, active compounds read low 1.01 | S. cerevisiae deletion strains, locus YLR330W, strain CHS5, active compounds read low 1.01 | S. cerevisiae deletion strains, locus YLR342W, strain FKS1 (second series), active compounds read low 1.04 | S. cerevisiae deletion strains, locus YLR342W, strain FKS1, active compounds read low 1.03 | S. cerevisiae deletion strains, locus YLR357W, strain rsc2, active compounds read low 1.02 | S. cerevisiae deletion strains, locus YLR370C, strain arc18, active compounds read low 1.05 | S. cerevisiae deletion strains, locus YLR371W, strain rom2, active compounds read low 1.01 | S. cerevisiae deletion strains, locus YLR384C, strain iki3, active compounds read low 1.01 | S. cerevisiae deletion strains, locus YLR418C, strain cdc73, active compounds read low 1 | S. cerevisiae deletion strains, locus YML016C, strain PPZ1, active compounds read low 1.01 | S. cerevisiae deletion strains, locus YML032C, strain rad52, active compounds read low 1.04 | S. cerevisiae deletion strains, locus YML120C, strain ndi1, active compounds read low 1.01 | S. cerevisiae deletion strains, locus YML124C, strain tub3, active compounds read low 1.02 | S. cerevisiae deletion strains, locus YMR058W, strain fet3, active compounds read low 1.03 | S. cerevisiae deletion strains, locus YMR078C, strain ctf18, active compounds read low 1.03 | S. cerevisiae deletion strains, locus YMR125W, strain sto1, active compounds read low 1.03 | S. cerevisiae deletion strains, locus YMR129W, active compounds read low 1.02 | S. cerevisiae deletion strains, locus YMR205C, strain PFK2, active compounds read low 1.03 | S. cerevisiae deletion strains, locus YMR223W, strain ubp8, active compounds read low 1.03 | S. cerevisiae deletion strains, locus YMR231W, strain pep5, active compounds read low 1.03 | S. cerevisiae deletion strains, locus YMR263W, strain SAP30, active compounds read low 1.02 and 1 | S. cerevisiae deletion strains, locus YMR307W, strain GAS1, active compounds read low 0.989 | S. cerevisiae deletion strains, locus YNL067W, strain RPL9B, active compounds read low 1.02 | S. cerevisiae deletion strains, locus YNL071W, strain lat1, active compounds read low 1.03 | S. cerevisiae deletion strains, locus YNL128W, strain TEP1, active compounds read low 1.01 | S. cerevisiae deletion strains, locus YNL153C, strain GIM3, active compounds read low 1.02 and 0.995 | S. cerevisiae deletion strains, locus YNL175C, strain NOP13, active compounds read low 0.965 | S. cerevisiae deletion strains, locus YNL183C, strain NPR1, active compounds read low 0.964 | S. cerevisiae deletion strains, locus YNL197C, strain WHI3, active compounds read low 0.965 | S. cerevisiae deletion strains, locus YNL209W, strain ssb2, active compounds read low 1.04 | S. cerevisiae deletion strains, locus YNL224C, strain SQS1, active compounds read low 1.01 | S. cerevisiae deletion strains, locus YNL233W, strain BNI4, active compounds read low 1 | S. cerevisiae deletion strains, locus YNL248C, strain rpa49, active compounds read low 1.06 | S. cerevisiae deletion strains, locus YNL250W, strain rad50, active compounds read low 1.03 | S. cerevisiae deletion strains, locus YNL271C, strain bni1, active compounds read low 1.03 | S. cerevisiae deletion strains, locus YNL298W, strain CLA4, active compounds read low 1.03 | S. cerevisiae deletion strains, locus YNL307C, strain MCK1, active compounds read low 1.04 | S. cerevisiae deletion strains, locus YNL322C, strain KRE1 (second series), active compounds read low 1.02 | S. cerevisiae deletion strains, locus YNL322C, strain KRE1, active compounds read low 1.01 | S. cerevisiae deletion strains, locus YNR049C, strain mso1, active compounds read low 1.01 | S. cerevisiae deletion strains, locus YNR052C, strain pop2, active compounds read low 1.01 | S. cerevisiae deletion strains, locus YOL006C, strain TOP1, active compounds read low 1.05 | S. cerevisiae deletion strains, locus YOL012C, strain htz1 0.791 | S. cerevisiae deletion strains, locus YOL147C, strain pex11, active compounds read low 1 | S. cerevisiae deletion strains, locus YOR001W, strain rrp6, active compounds read low 1.01 | S. cerevisiae deletion strains, locus YOR061W, strain CKA2, active compounds read low 1.01 | S. cerevisiae deletion strains, locus YOR069W, strain VPS5, active compounds read low 1 | S. cerevisiae deletion strains, locus YOR070C, strain gyp1, active compounds read low 1.02 | S. cerevisiae deletion strains, locus YOR080W, strain dia2, active compounds read low 1.02 | S. cerevisiae deletion strains, locus YOR083W, strain WHI5 (second series), active compounds read low 0.956 | S. cerevisiae deletion strains, locus YOR083W, strain WHI5, active compounds read low 1.04 | S. cerevisiae deletion strains, locus YOR106W, strain vam3, active compounds read low 1.04 | S. cerevisiae deletion strains, locus YOR136W, strain idh2, active compounds read low 1.02 | S. cerevisiae deletion strains, locus YOR144C, strain elg1, active compounds read low 1.02 | S. cerevisiae deletion strains, locus YOR184W, strain ser1, active compounds read low 1.05 | S. cerevisiae deletion strains, locus YOR231W, strain MKK1, active compounds read low 1.03 | S. cerevisiae deletion strains, locus YOR265W, strain rbl2, active compounds read low 1.03 | S. cerevisiae deletion strains, locus YOR270C, strain vph1, active compounds read low 1.1 | S. cerevisiae deletion strains, locus YOR290C, strain snf2, active compounds read low 1.06 | S. cerevisiae deletion strains, locus YOR316C, strain cot1, active compounds read low 1.01 | S. cerevisiae deletion strains, locus YPL051W, strain arl3, active compounds read low 1.04 | S. cerevisiae deletion strains, locus YPL055C, strain LGE1, active compounds read low 1 | S. cerevisiae deletion strains, locus YPL078C, strain atp4, active compounds read low 1.05 | S. cerevisiae deletion strains, locus YPL106C, strain sse1, active compounds read low 1.03 | S. cerevisiae deletion strains, locus YPL240C, strain hsp82, active compounds read low 1.02 | S. cerevisiae deletion strains, locus YPL241C, strain CIN2, active compounds read low 0.999 and 0.995 | S. cerevisiae deletion strains, locus YPL256C, strain CLN2, active compounds read low 1 | S. cerevisiae deletion strains, locus YPR119W, strain clb2, active compounds read low 1 | S. cerevisiae deletion strains, locus YPR141C, strain kar3, active compounds read low 1.02 | S. cerevisiae deletion strains, locus YPR163C, strain tif3, active compounds read low 1.03 | S. cerevisiae deletion strains, locus YPR167C, strain met16, active compounds read low 1.02 | S. cerevisiae deletion strains, strain wtn01, active compounds read low 1.02 | S. cerevisiae strains, strain wild type, active compounds read low 1.01
